Test results as given in PubChem BioAssay (EPA / NIEHS).
Results filed as inconclusive are left out. Calls of active or inactive are those of the source. The calls were made as follows, unless noted: active = hit-call score of the fitted dose curve at least 0.9, where 1 is the maximum; inactive = score below 0.9.

Experiments:
[1] = CCTE_Simmons_MITO_basal_resp_rate: CCTE's HepG2 Seahorse XF Respirometric Screening Assay at Basal Respiratory State, Simmons Lab (AID 2284001); details: actives raise or lower the signal
Outline: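 HepG2 oxygen consumption on Seahorse XF96 after compound injection, 7 concentrations 125 nM–100 uM final, reads every 6 min over 72 min. Triplicate biological replicates; bidirectional fit vs DMSO; fenpyroximate and 2,4-dinitrophenol controls.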

[2] = CCTE_Simmons_MITO_max_resp_rate: CCTE's HepG2 Seahorse XF Respirometric Screening Assay at Maximal Respiratory State [uncoupled], Simmons Lab (AID 2284002); details: actives raise or lower the signal
Outline: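 Maximal (FCCP-uncoupled) respiration rate in HepG2, from Seahorse kinetic OCR over 72 min at 6 min cycles. Compounds at 125 nM–100 uM final, 7 points, three biological replicates; both directions fit relative to DMSO.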

[3] = CCTE_Simmons_MITO_inhib_resp_rate: CCTE's HepG2 Seahorse XF Respirometric Screening Assay at Inhibited Respiratory State [full ETC block], Simmons Lab (AID 2284006); details: actives raise or lower the signal
Outline: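 Compound injected onto HepG2 cells (125 nM–100 uM final, 7 points); FCCP then rotenone/antimycin A added. Oxygen consumption read every 6 min (3 min mix, 3 min measure) for 72 min. Inhibited-state OCR fitted against DMSO.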

[4] = CCTE_Shafer_MEA_acute_spike_number: CCTE's Neural Acute Assay for Total Number of Spikes, Shafer Lab (AID 2284008);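 as to AC50: curve fitted for decrease in spike count so AC50 reflects inhibitors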
Outline: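 Total spike count from 40 min recordings before and during compound exposure (0.03-40 uM), given as per-well percent change. Cortical cultures from rat, DIV 13 or 15, 37 C; adaptive detection threshold 8x rms noise.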

[5] = CCTE_Shafer_MEA_acute_firing_rate_mean: CCTE's Neural Acute Assay for Mean Firing Rate, Shafer Lab (AID 2284009);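 also: analyzed for loss of signal so actives lower firing rate relative to DMSO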
Outline: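 Rat primary cortical neurons on 48-well MEA plates, dosed at 0.03-40 uM on DIV 13 or 15; 40 min spontaneous activity recorded at 37 C before and after compound. Spike rate per electrode averaged per well, expressed as percent change from baseline.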

[6] = CCTE_Harrill_HTTr_Viability_MCF7: CCTE's 6-hour Cell Viability Assessment for the High-Throughput Transcriptomics (HTTr) Platform, in MCF-7 cells cultured in DMEM + 10% fetal bovine serum, Harrill Lab (AID 2284010)
Outline: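 Cells were dosed with chemicals in an eight-point dilution series, imaged 6 hours later for propidium iodide uptake, and the endpoint was analyzed by bidirectional fitting against DMSO as negative control.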

[7] = CCTE_Simmons_MITO_viability: CellTiter-Glo Viability Assessment for CCTE's HepG2 Seahorse XF Respirometric Screening Assay [post-hoc], Simmons Lab (AID 2284007; active = hit-call score of the fitted dose curve at least 0.9, where 1 is the maximum)
Outline: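 After the Seahorse oxygen-consumption sequence (basal, FCCP, rotenone/antimycin A; 72 min total), HepG2 viability was scored as ATP content by bioluminescence. Chemicals ran at seven concentrations up to 100 uM final for 90 min.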

DIO1 (gene 1733) = assay: CCTE_GLTED_hDIO1: CCTE's human Deiodinase 1 (DIO1) Inhibition Assay, Great Lakes Toxicology and Ecology Division (GLTED) Lab (AID 2283987; active = hit-call score of the fitted dose curve at least 0.9, where 1 is the maximum;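 also: isolated human DIO1 enzyme in a cell-free setup rather than cells; enzyme activity read as free iodide liberated from substrate via Sandell-Kolthoff colorimetry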)
Outline: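 Inhibition read as reduced iodide release: after 3 h of human DIO1 with chemical, free iodide is quantified colorimetrically (Sandell-Kolthoff cerium/arsenic reaction). Triplicate plates, DMSO baseline.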

[8] = target: Nucleoli Translocation, AR (gene 367) (UniProt P10275); assay: UPITT_HCI_U2OS_AR_TIF2_Nucleoli_Antagonist: University of Pittsburgh U2OS Androgen Receptor-Transcriptional Intermediary Factor 2 (AR-TIF2) Antagonism High Content Imaging Assay for Nucleoli Translocation (AID 2283997; active = hit-call score of the fitted dose curve at least 0.9, where 1 is the maximum)
Outline: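 U2OS cells co-expressing red-fluorescent-tagged human AR and green-fluorescent-tagged TIF2, imaged by high-content microscopy for nucleolar red fluorescence. Antagonist mode against DHT; primary screen at 20 uM final (0.2% DMSO).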

[9] = target: Nucleoli Translocation, AR (gene 367) (UniProt P10275); assay: UPITT_HCI_U2OS_AR_TIF2_Nucleoli_Agonist: University of Pittsburgh U2OS Androgen Receptor-Transcriptional Intermediary Factor 2 (AR-TIF2) Agonism High Content Imaging Assay for Nucleoli Translocation (AID 2283998; active = hit-call score of the fitted dose curve at least 0.9, where 1 is the maximum)
Outline: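 Nucleolar translocation of AR-RFP, with TIF2-GFP coexpressed in human osteosarcoma U2OS, imaged by high-content fluorescence. Compounds tested singly at 20 uM final, confirmed in triplicate, then titrated 0.195–50 uM final; gain-of-signal relative to DMSO.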

[10] = target: Ratio of Nucleoli Translocation and Cytoplasm, AR (gene 367) (UniProt P10275); assay: UPITT_HCI_U2OS_AR_TIF2_Nucleoli_Cytoplasm_Ratio_Antagonist: University of Pittsburgh U2OS Androgen Receptor-Transcriptional Intermediary Factor 2 (AR-TIF2) Antagonism High Content Imaging Assay for Ratio of Nucleoli Translocation and Cytoplasm (AID 2283999; active = hit-call score of the fitted dose curve at least 0.9, where 1 is the maximum;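 also: antagonists lower the DHT-driven ratio of nucleolar to cytoplasmic red signal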)
Outline: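 Human osteosarcoma U2OS line, AR fused to RFP, coactivator TIF2 fused to GFP. Cpds 20 uM final, 0.2% DMSO (screen); 0.195–50 uM final, 0.5% DMSO (CRC). Endpoint: nucleoli/cytoplasm red signal ratio, DHT as baseline, loss-of-signal antagonist mode.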

[11] = target: Ratio of Nucleoli Translocation and Cytoplasm, AR (gene 367) (UniProt P10275); assay: UPITT_HCI_U2OS_AR_TIF2_Nucleoli_Cytoplasm_Ratio_Agonist: University of Pittsburgh U2OS Androgen Receptor-Transcriptional Intermediary Factor 2 (AR-TIF2) Agonism High Content Imaging Assay for Ratio of Nucleoli Translocation and Cytoplasm (AID 2284000; active = hit-call score of the fitted dose curve at least 0.9, where 1 is the maximum;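 also: hits raise the red nucleolar to cytoplasm ratio above vehicle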)
Outline: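 U2OS cells expressing RFP-tagged human AR and GFP-tagged TIF2; high-content imaging ratio of nucleolar to cytoplasmic red fluorescence, fitted as gain of signal vs DMSO. Single point at 20 uM final (0.2% DMSO); concentration-response 0.195-50 uM final (0.5% DMSO).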

Ratio of Nucleoli Translocation and Cytoplasm, AR (gene 367), sequence (P10275 whole entry, looked up, the tested form may be a part): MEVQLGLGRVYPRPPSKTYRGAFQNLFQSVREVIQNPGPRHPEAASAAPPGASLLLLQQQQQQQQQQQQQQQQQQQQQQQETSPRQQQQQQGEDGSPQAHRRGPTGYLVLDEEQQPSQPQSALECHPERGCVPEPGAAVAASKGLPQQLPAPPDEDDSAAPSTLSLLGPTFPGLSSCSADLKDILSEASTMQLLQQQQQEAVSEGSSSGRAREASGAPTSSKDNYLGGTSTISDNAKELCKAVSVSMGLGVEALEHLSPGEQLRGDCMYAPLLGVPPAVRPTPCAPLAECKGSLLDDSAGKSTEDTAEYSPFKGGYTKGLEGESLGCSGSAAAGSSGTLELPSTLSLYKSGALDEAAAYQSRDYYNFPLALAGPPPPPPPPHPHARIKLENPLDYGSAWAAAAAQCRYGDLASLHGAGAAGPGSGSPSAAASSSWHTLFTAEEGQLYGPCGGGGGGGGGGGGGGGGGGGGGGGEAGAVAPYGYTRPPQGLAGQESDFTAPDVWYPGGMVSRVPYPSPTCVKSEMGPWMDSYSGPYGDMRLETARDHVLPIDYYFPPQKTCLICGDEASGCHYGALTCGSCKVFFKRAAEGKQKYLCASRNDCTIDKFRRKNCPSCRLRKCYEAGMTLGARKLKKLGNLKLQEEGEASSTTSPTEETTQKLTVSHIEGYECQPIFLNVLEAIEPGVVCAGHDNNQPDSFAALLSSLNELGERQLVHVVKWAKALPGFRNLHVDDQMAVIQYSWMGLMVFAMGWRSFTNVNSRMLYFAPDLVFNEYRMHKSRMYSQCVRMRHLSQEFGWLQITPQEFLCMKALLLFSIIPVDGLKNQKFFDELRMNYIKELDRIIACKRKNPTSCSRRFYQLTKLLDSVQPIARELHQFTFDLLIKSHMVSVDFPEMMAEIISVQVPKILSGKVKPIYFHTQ
Nucleoli Translocation, AR (gene 367), sequence (P10275 whole entry, looked up): as the sequence (P10275 whole entry, looked up, the tested form may be a part) above

Structure (SMILES): CCc1cc(C2=C(C(=O)O)N(c3ccccc3C(F)(F)F)S(=O)(=O)c3ccccc32)cc2c1OCO2
- outcome [1]: inactive
- outcome [2]: inactive
- outcome [3]: inactive
- outcome [4]: inactive
- outcome [5]: inactive
- outcome [6]: inactive

Structure (SMILES): CCCCC(CC)COP(=O)(OCC(CC)CCCC)OCC(CC)CCCC (configuration not stated)
- outcome [4]: inactive
- outcome [5]: inactive

Structure (SMILES): CN(C)CCCN1c2ccccc2Sc2ccc(Cl)cc21
- outcome [4]: inactive
- outcome [5]: inactive

Structure (SMILES): CCCCCCC(C=O)=Cc1ccccc1
- outcome [1]: inactive
- outcome [2]: inactive
- outcome [3]: inactive
- outcome [7]: inactive
- outcome [6]: inactive

Structure (SMILES): Cc1ccc(-c2cc(C(F)(F)F)nn2-c2ccc(S(N)(=O)=O)cc2)cc1
- AC50 (DIO1 (gene 1733)): 170 µM (active)
- AC50 [8]: 26.6 µM (active)
- outcome [9]: inactive
- outcome [10]: inactive
- outcome [11]: inactive
- AC50 [4]: 6.27 µM (active)
- AC50 [5]: 6.27 µM (active)

Structure (SMILES): CCC(C)N(C)C(=O)c1cc2ccccc2c(-c2ccccc2Cl)n1 (configuration not stated)
- outcome [8]: inactive
- outcome [9]: inactive
- outcome [10]: inactive
- outcome [11]: inactive
- outcome [6]: inactive

Structure (SMILES): Cc1cc(Cc2ccc(N)c(C)c2)ccc1N
- outcome [1]: inactive
- AC50 [2]: 50 µM (active)
- outcome [3]: inactive
- AC50 [4]: 15.8 µM (active)
- AC50 [5]: 14.9 µM (active)
